# Calls of active or inactive are those of the source. How the source made its calls: active means hit-call score of the fitted dose curve at least 0.9, where 1 is the maximum; inactive means score below 0.9.
# Test: CCTE_Shafer_MEA_dev_firing_rate_mean: CCTE's Neural Network Formation Assay for Mean Firing Rate, Shafer Lab (AID 2284031);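 on AC50: curve fitted for loss of firing so AC50 reflects decreased mean firing rate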
# Summary of the method: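 Extracellular spike frequency, AUC over DIV 5–12 recordings, in rat cortical neuron MEA cultures dosed from plating; loss direction vs DMSO.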
Compound,outcome,AC50
Cc1ccccc1OP(=O)(Oc1ccccc1C)Oc1ccccc1C,inactive,–
FC(F)OCC(F)(F)C(F)(F)F,inactive,–
NC(=O)c1ccc(N)nc1,–,9.03 µM (active)
C=CC(F)(C(F)(F)F)C(F)(F)C(F)(F)F (stereo not given),inactive,–
CC(=O)C(F)(F)C(F)(F)F,inactive,–
CC(C)[C@@H](Nc1ccc(C(F)(F)F)cc1Cl)C(=O)OC(C#N)c1cccc(Oc2ccccc2)c1 (stereo not given in full),inactive,–
Cc1cc(C(F)(C(F)(F)F)C(F)(F)F)ccc1NC(=O)c1cccc(I)c1C(=O)NC(C)(C)CS(C)(=O)=O,inactive,–
O=S(=O)(F)C(F)(F)C(F)(F)C(F)(F)C(F)(F)F,inactive,–
OC(Cc1ccccc1Cl)(Cn1[nH]cnc1=S)C1(Cl)CC1 (stereo not given),–,20.8 µM (active)
CCOCn1c(-c2ccc(Cl)cc2)c(C#N)c(Br)c1C(F)(F)F,–,3.01 µM (active)
C=CCOC(F)(C(F)(F)F)C(F)(F)F,inactive,–
CNC(=O)CSP(=O)(OC)OC,inactive,–
CS(=O)(=O)c1ccc(C(=O)C2C(=O)CCCC2=O)c(Cl)c1COCC(F)(F)F,inactive,–
CC1(C)[C@H](C(=O)O[C@H](C#N)c2cccc(Oc3ccccc3)c2)[C@@H]1/C=C(\Cl)C(F)(F)F,inactive,–
CC(F)(F)CC(F)(F)F,inactive,–

# Test: CCTE_Shafer_MEA_dev_per_burst_spike_percent: CCTE's Neural Network Formation Assay for Percent of Spikes in a Burst, Shafer Lab (AID 2284032);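 on AC50: fitted as a decrease in burst spike percentage below DMSO baseline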
# Summary of the method: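 Value is trapezoidal AUC over recordings on days 5, 7, 9 and 12 of the well-mean fraction of spikes falling in single-electrode bursts; rat cortical cultures exposed continuously from plating, treatment renewed DIV 5 and 9, fitted downward against DMSO.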
Compound,AC50,outcome
Cc1ccccc1OP(=O)(Oc1ccccc1C)Oc1ccccc1C,15 µM (active),–
FC(F)OCC(F)(F)C(F)(F)F,–,inactive
NC(=O)c1ccc(N)nc1,5.88 µM (active),–
C=CC(F)(C(F)(F)F)C(F)(F)C(F)(F)F (stereo not given),–,inactive
CC(=O)C(F)(F)C(F)(F)F,–,inactive
CC(C)[C@@H](Nc1ccc(C(F)(F)F)cc1Cl)C(=O)OC(C#N)c1cccc(Oc2ccccc2)c1 (stereo not given in full),–,inactive
Cc1cc(C(F)(C(F)(F)F)C(F)(F)F)ccc1NC(=O)c1cccc(I)c1C(=O)NC(C)(C)CS(C)(=O)=O,5.5 µM (active),–
O=S(=O)(F)C(F)(F)C(F)(F)C(F)(F)C(F)(F)F,–,inactive
OC(Cc1ccccc1Cl)(Cn1[nH]cnc1=S)C1(Cl)CC1 (stereo not given),50 µM (active),–
CCOCn1c(-c2ccc(Cl)cc2)c(C#N)c(Br)c1C(F)(F)F,6.04 µM (active),–
C=CCOC(F)(C(F)(F)F)C(F)(F)F,–,inactive
CNC(=O)CSP(=O)(OC)OC,–,inactive
CS(=O)(=O)c1ccc(C(=O)C2C(=O)CCCC2=O)c(Cl)c1COCC(F)(F)F,–,inactive
CC1(C)[C@H](C(=O)O[C@H](C#N)c2cccc(Oc3ccccc3)c2)[C@@H]1/C=C(\Cl)C(F)(F)F,22.7 µM (active),–
CC(F)(F)CC(F)(F)F,–,inactive

# Source: PubChem BioAssay (EPA / NIEHS)
